Results published in PubChem BioAssay (NCATS).
Records with an inconclusive call do not appear. Active and inactive are the calls of the source. Unless noted, the call rests on the fitted dose curve; in most records, active means well fitted curve in the direction sought with a large enough effect; inconclusive means small, poorly fitted or top-dose-only effect, or another doubt; inactive means no such curve, though single readings can be large; an effect the other way counts as inactive or inconclusive.

Experiments:
[1] = AP1 Signaling Pathway (AID 357; active means well fitted curve in either direction with a large enough effect, not every such curve was filed as active;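 further: ME-180 reporter cells stimulated with EGF at its EC50 level; on the % scale 0 is the no-effect control and ±100 the full control effect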)
Method in brief: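 Titration-series screen for positive or negative modulators of EC50 EGF-induced signaling in ME-180 cells carrying an AP-1-driven beta-lactamase reporter. After 5 hours at 37 degrees Celsius, CCF4 460nm/530nm emission ratio gave %Activity; AC50 values derived.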

[2] = NFAT Signaling Pathway (AID 444; active means well fitted curve in either direction with a large enough effect, not every such curve was filed as active;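 further: carbachol stimulus at about its EC50 of 1 µM final; on the % scale 0 is the no-effect control and ±100 the full control effect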); settings: Jurkat NFAT-bla M1, carbachol, beta-lactamase ratio, 5 h; at 17.2 µM (top of the series) unless noted
Method in brief: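 Read-out: CCF4 FRET ratio (460 nm/530 nm) after 1 h RT dye loading, used for %activity and AC50 from titration series. Cells: Jurkat NFAT-β-lactamase/M1 line, treated with compound plus 1 uM carbachol for 5 h, 37 °C.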

[3] = Stat Signaling Pathway (AID 446; active means well fitted curve in either direction with a large enough effect, not every such curve was filed as active;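 further: ME-180 cervical cancer cells given 40 pM IL-6 alongside compound; SIE-controlled beta-lactamase reporter measured as 460/530 nm FRET emission ratio; on the % scale 0 is the no-effect control and ±100 the full control effect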)
Method in brief: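 Overnight-plated ME-180 cells bearing a STAT Inducible Element beta-lactamase reporter; 5 h co-exposure to compound and 40 pM IL-6; values normalized to 300 pM IL-6 and 125 nM JAK inhibitor controls.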

[4] = molecular target: Mitogen-activated protein kinase 10 (Mus musculus) (UniProt Q61831); assay: JNK3 AlphaScreen Assay (AID 530; active means well fitted curve in either direction with a large enough effect, not every such curve was filed as active;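 further: kinase came from lysate of stimulated human HepG2 cells; signal reports phosphorylation of biotinylated GST-cJun 1-79 at Ser73 with 10 µM ATP; on the % scale 0 is the no-effect control and ±100 the full control effect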)
Method in brief: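 qHTS titrations with 15 min compound pre-incubation before adding ATP (10 uM final). Read-out: AlphaScreen of Ser73-phosphorylated biotin-GST-cJun using HepG2 lysate JNK3 activated by IL-1β and TNFα.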

[5] = molecular target: 3',5'-cyclic-AMP phosphodiesterase 4B (Homo sapiens) (UniProt Q07343); assay: qHTS Assay for Inhibitors of PDE-IV (AID 607; active means well fitted activation curve with a large enough effect in the main read-out, with a control signal flat, not every such curve was filed as active; further: % of control where 0% means no effect)
Method in brief: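 Live HEK293 cells with a modified cyclic nucleotide-gated (CNG) channel report intracellular cAMP via membrane-potential dye fluorescence (ex 535/em 590 nm). Endogenous PDE-IV was targeted. Compounds were tested at up to 22.9 uM final; RO 20-1724 100 uM served as control.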

[6] = qHTS Assay for Lipid Storage Modulators (AID 1519; calls by dose curve); settings: Drosophila S3 cells, BODIPY lipid droplet/cell ratio, laser cytometry, cells loaded with oleic acid; for activity change, negative = inhibition: at 25.7 µM (top of the series)
Method in brief: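 Cells seeded at 5,000 per well were treated with compounds over a concentration series and loaded with oleic acid (400 uM, as added). Lipid droplet fluorescence (488 nm excitation, 500-530 nm channel) was read by laser-scanning cytometry and normalized to 20 uM Triacsin C.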

[7] = molecular target: Ubiquitin carboxyl-terminal hydrolase 1 (Homo sapiens) (UniProt O94782); assay: Inhibitors of USP1/UAF1: Pilot qHTS (AID 504865);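 further: rhodamine fluorescence freed from ubiquitin-rhodamine substrate followed over time; top concentration of the series differs between compounds; on the % scale 0 is the no-effect control and ±100 the full control effect; nearly all actives have a fitted effect of over 35% in size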
Method in brief: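 Kinetic fluorescence assay: 1nM USP1/UAF1, 15 min compound preincubation, then 150nM Ub-Rho; 480/540 nm.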

[8] = molecular target: Glucocorticoid receptor (Homo sapiens) (UniProt P04150); assay: GR-GFP Redistribution (AID 450;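 active means compounds whose dose series gives a full or clear partial fitted curve of increased nuclear translocation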; further: potency means the concentration at half of the fitted maximal effect); settings: U2OS GR-GFP nuclear translocation, laser cytometry, 2 h
[9] = molecular target: Glucocorticoid receptor (Homo sapiens) (UniProt P04150); assay: GR-EFC Redistribution (AID 451; calls by dose curve; further: potency means the concentration at half of the fitted maximal effect); settings: CHO-K1 GR-EFC translocation, beta-gal luminescence, 2 h
Method in brief: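 Translocation of GR-ED fusion to nuclear EA restores b-gal, read by luminescence after 1 h room-temperature detection. Engineered CHO-K1 biosensor cells, 1,000/well, exposed 2 h at 37 C to titrations up to 46 uM final.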

[10] = molecular target: ATP-dependent 6-phosphofructokinase (Trypanosoma brucei brucei) (UniProt O15648); assay: qHTS Assay to Find Inhibitors of T. brucei phosphofructokinase: hit validation (AID 492961)
Method in brief: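 ADP-Glo luminescence read-out of ADP formed by 1.25 nM PFK from 0.1 mM ATP and 0.5 mM F6P (TEA pH 8.0, 45 min, RT). Compounds titrated; activity normalized to no-enzyme and full-enzyme controls.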

[11] = S16 Schwann cell PMP22 intronic element firefly luciferase assay (AID 624032);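 further: plate controls were DMSO for no effect and PTC124 positive control mean for full effect; nearly all actives have a fitted effect of over 30% in size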
Method in brief: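 Luciferase reporter of PMP22 intronic-element expression in stably transfected S16 rat Schwann cells, read by ONE-Glo luminescence after 24 h compound exposure at 37 C. Activity scaled between DMSO (0%) and positive-control PTC124; concentration-effect curves quality-classified.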

[12] = qHTS profiling for inhibitors of Plasmodium falciparum proliferation (AID 504749);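 further: 0% = DMSO vehicle and full inhibition = artemisinin control; nearly all actives have a fitted effect of over 60% in size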; settings: P. falciparum in erythrocytes, SYBR Green DNA, 72 h, at 12.8 µM (top of the series)
Method in brief: (§1)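 SYBR Green fluorescence of parasite DNA, read after lysis and overnight dark incubation, measured growth over 72 h in erythrocyte culture at 0.3% parasitemia and 2.5% hematocrit. Data normalised to DMSO and 0.29 uM artemisinin, with plate-drift correction.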

[13] = test system: C2A; assay: as above; settings: P. falciparum in erythrocytes, SYBR Green DNA, 72 h; series mostly up to 12.8 µM
Method in brief: as §1

[14] = test system: CP201; assay: as above; settings: P. falciparum in erythrocytes, SYBR Green DNA, 72 h; series mostly up to 12.8 µM
Method in brief: as §1

[15] = test system: CP238; assay: as above; settings: P. falciparum in erythrocytes, SYBR Green DNA, 72 h; series mostly up to 12.8 µM
Method in brief: as §1

[16] = test system: CP250; assay: as above; settings: P. falciparum in erythrocytes, SYBR Green DNA, 72 h; series mostly up to 12.8 µM
Method in brief: as §1

[17] = test system: FAB9; assay: as above; settings: P. falciparum in erythrocytes, SYBR Green DNA, 72 h; series mostly up to 12.8 µM
Method in brief: as §1

[18] = test system: JCK; assay: as above; settings: P. falciparum in erythrocytes, SYBR Green DNA, 72 h; series mostly up to 12.8 µM
Method in brief: as §1

[19] = test system: PC49; assay: as above; settings: P. falciparum in erythrocytes, SYBR Green DNA, 72 h; series mostly up to 12.8 µM
Method in brief: as §1

[20] = test system: SC27B; assay: as above; settings: P. falciparum in erythrocytes, SYBR Green DNA, 72 h; series mostly up to 12.8 µM
Method in brief: as §1

[21] = measured here: cell count channel max response
[22] = measured here: lipid channel max response

Sequence of 3',5'-cyclic-AMP phosphodiesterase 4B (Homo sapiens) (Q07343 whole entry, looked up): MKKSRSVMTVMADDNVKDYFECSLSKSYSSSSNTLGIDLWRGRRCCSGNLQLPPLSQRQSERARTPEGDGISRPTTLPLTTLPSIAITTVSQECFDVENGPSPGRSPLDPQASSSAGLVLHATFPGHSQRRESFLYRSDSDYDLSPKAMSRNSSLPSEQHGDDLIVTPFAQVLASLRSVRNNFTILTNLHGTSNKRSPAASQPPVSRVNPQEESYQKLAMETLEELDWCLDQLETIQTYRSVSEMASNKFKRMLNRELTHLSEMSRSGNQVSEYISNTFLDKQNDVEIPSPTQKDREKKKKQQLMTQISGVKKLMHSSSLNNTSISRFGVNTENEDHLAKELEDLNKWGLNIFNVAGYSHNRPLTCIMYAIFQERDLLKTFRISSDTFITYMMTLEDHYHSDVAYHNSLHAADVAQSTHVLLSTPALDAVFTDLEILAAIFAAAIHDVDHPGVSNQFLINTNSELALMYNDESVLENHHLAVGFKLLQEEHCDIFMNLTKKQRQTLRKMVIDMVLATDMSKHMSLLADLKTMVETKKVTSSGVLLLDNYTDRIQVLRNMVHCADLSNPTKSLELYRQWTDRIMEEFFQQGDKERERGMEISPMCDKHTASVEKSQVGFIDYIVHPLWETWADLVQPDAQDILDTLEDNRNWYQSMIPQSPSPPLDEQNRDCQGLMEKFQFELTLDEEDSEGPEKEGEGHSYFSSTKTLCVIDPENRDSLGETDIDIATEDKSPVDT
Sequence of Ubiquitin carboxyl-terminal hydrolase 1 (Homo sapiens) (O94782 whole entry, looked up): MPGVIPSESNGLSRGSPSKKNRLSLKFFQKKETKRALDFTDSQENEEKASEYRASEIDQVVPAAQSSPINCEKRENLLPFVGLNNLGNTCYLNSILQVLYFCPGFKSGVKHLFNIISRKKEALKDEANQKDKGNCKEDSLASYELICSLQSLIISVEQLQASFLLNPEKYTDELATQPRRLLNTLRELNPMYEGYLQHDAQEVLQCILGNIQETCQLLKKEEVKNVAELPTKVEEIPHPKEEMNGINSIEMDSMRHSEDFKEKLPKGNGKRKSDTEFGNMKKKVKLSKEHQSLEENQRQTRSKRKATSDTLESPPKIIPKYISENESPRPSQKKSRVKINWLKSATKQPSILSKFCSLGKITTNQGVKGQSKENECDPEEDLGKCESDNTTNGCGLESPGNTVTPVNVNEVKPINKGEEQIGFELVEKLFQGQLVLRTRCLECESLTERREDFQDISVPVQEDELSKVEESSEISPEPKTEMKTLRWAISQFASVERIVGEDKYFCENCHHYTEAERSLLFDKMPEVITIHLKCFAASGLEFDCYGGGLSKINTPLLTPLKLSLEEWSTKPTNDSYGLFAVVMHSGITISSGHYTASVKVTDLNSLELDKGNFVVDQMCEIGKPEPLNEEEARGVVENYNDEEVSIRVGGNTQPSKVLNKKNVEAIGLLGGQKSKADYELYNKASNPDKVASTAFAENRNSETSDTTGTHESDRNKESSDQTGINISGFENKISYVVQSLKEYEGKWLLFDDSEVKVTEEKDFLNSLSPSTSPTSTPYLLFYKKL
Sequence of Glucocorticoid receptor (Homo sapiens) (P04150 whole entry, looked up, the tested form may be a part): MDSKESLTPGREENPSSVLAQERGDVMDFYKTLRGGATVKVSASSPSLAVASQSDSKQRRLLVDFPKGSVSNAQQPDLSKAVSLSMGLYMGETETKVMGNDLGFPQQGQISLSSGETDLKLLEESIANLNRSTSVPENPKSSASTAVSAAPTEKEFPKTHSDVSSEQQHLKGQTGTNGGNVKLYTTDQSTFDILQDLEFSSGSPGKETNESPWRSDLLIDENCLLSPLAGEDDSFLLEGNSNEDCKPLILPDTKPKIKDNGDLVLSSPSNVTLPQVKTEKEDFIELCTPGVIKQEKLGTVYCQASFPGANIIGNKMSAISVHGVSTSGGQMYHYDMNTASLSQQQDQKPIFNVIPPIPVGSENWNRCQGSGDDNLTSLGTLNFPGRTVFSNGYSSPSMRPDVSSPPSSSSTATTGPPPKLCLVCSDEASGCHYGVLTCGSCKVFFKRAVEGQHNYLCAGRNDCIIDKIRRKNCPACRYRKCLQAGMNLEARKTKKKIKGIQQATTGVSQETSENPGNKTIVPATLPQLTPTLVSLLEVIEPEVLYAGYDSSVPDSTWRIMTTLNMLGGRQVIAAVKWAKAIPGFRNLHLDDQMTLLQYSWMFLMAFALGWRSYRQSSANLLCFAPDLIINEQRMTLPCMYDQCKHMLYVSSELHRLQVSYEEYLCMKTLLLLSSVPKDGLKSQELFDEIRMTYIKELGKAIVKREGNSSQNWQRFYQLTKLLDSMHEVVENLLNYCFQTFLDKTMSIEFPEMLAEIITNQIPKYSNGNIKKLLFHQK
Sequence of ATP-dependent 6-phosphofructokinase (Trypanosoma brucei brucei) (O15648 whole entry, looked up): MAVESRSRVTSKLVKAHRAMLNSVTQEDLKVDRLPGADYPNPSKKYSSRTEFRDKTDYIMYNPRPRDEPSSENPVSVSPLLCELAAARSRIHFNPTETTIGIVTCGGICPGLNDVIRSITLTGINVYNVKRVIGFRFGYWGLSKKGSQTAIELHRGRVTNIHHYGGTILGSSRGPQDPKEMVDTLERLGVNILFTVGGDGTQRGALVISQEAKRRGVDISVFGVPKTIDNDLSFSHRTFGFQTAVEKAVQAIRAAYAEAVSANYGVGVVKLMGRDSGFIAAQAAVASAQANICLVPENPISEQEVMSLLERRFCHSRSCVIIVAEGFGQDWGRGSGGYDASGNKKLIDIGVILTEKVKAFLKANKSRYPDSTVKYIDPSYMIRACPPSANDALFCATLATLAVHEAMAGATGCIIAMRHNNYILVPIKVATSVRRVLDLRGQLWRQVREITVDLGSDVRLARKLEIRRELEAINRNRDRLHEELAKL

O=C(N[C@@H](CO)[C@@H](O)c1ccc([N+](=O)[O-])cc1)C(Cl)Cl
inactive: outcome [1] | activity change, negative = inhibition [2] -12.6% | outcome [3] | Potency [4] | outcome [5] | activity change, negative = inhibition [6] -1.53% | Potency [7]
11.1%: max response [6, 21]
8.81%: max response [6, 22]

CC1=C(C(=O)O)N2C(=O)[C@@H](NC(=O)[C@@H](N)c3ccc(O)cc3)[C@@H]2SC1
-2.01%: max response [6, 22]
inactive: outcome [1] | activity change, negative = inhibition [2] -8.2% | Potency [8] > 20.6 µM | Potency [9] > 20.6 µM | Potency [4] | activity change, negative = inhibition [6] 1.21% | outcome [10] | Potency [7] | Potency [11] | activity, negative = inhibition ([12]; parasite line A) 9.01% | activity, negative = inhibition ([12]; parasite line B) 1.57% | Potency [13] | Potency [14] | Potency [15] | Potency [16] | Potency [17] | Potency [18] | Potency [19] | Potency [20]
-1.1%: max response [6, 21]

C[C@H](O)Cn1cnc2c1c(=O)n(C)c(=O)n2C
-2.3%: max response [6, 21]
inactive: outcome [1] | activity change, negative = inhibition [2] 18.8% | Potency [4] | outcome [5] | activity change, negative = inhibition [6] 0.562% | outcome [10] | Potency [7] | Potency [11] | activity, negative = inhibition ([12]; parasite line A) 7.57% | activity, negative = inhibition ([12]; parasite line B) -0.935% | Potency [13] | Potency [14] | Potency [15] | Potency [16] | Potency [17] | Potency [18] | Potency [19] | Potency [20]
-3.77%: max response [6, 22]

CC[C@@H]1OC(=O)[C@H](C)[C@H](O[C@@H]2C[C@](C)(OC)[C@H](O)[C@H](C)O2)[C@H](C)[C@H](O[C@@H]2O[C@@H](C)C[C@@H](N(C)C)[C@@H]2O)[C@](C)(O)C[C@H](C)C(=O)[C@H](C)[C@H](O)[C@]1(C)O
9.04%: max response [6, 21]
8.95%: max response [6, 22]
inactive: outcome [1] | activity change, negative = inhibition [2] 0.792% | outcome [3] | Potency [4] | outcome [5] | activity change, negative = inhibition [6] -1.3%

CC[C@H](CC[C@H](C)[C@@H]1CC[C@@H]2[C@H]3CC=C4C[C@@H](O)CC[C@]4(C)[C@H]3CC[C@]21C)C(C)C
inactive: outcome [1] | activity change, negative = inhibition [2] -3.85% | Potency [8] > 20.6 µM | Potency [9] > 20.6 µM | Potency [4] | outcome [5] | activity change, negative = inhibition [6] 2.08% | Potency [7]
-14.8%: max response [6, 21]
-14.7%: max response [6, 22]

CO[C@@H]1C=CO[C@]2(C)Oc3c(C)c(O)c4c(O)c(c(C=NN5CCN(C)CC5)c(O)c4c3C2=O)NC(=O)C(C)=CC=C[C@H](C)[C@H](O)[C@H](C)[C@H](O)[C@H](C)[C@H](OC(C)=O)[C@H]1C
-4.23%: max response [6, 22]
-4.36%: max response [6, 21]
inactive: outcome [1] | activity change, negative = inhibition [2] -8.69% | outcome [3] | Potency [4] | outcome [5] | activity change, negative = inhibition [6] -0.87%
